# Experimental data reported in the supplement of paper PMC9844399.
# Where a name gives a salt, the structure may show the parent alone. A number with no mark means an inactive call.
# Tested on: HeLa
# Assay: MALAT1 nuclear FISH intensity, robust Z-score vs DMSO; higher = more nuclear MALAT1 lncRNA, active = -3 or less
# Details: 10 µM; 6 h
# 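Further: High-content confocal imaging of branched-DNA amplified FISH in 384-well plates, Hoechst-defined nuclei, score is well value minus plate DMSO median over DMSO robust SD, four wells per compound.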
row,SMILES,MALAT1 nuclear FISH intensity
1,Cn1cc(-c2ccc3c(c2)CCN3C(=O)Cc2cccc(C(F)(F)F)c2)c2c(N)ncnc21,-0.916
2,Nc1nc(/C(=C/CC(=O)O)C(=O)N[C@@H]2C(=O)N3C(C(=O)O)=CCS[C@H]23)cs1 [Ceftibuten],2.01
3,Nc1ccc(O)c(C(=O)O)c1 [Mesalamine (5-Aminosalicylic Acid)],0.788
4,CN(C)CCOc1ccc(/C(=C(/CCCl)c2ccccc2)c2ccccc2)cc1 [Toremifene citrate salt],-0.629
5,CCCCCCCCc1ccc(CCC(N)(CO)CO)cc1 [Fingolimod],-3.21 (active)
6,Cc1coc2c1C(=O)C(=O)c1c-2ccc2c1CCCC2(C)C [Tanshinone IIA],-0.607
7,CCCCC[C@H](O)/C=C/[C@@H]1[C@H]2C/C(=C/CCCC(=O)O)C[C@H]2C[C@H]1O [Carbacyclin],-0.0941
8,NC(=O)c1ccc(-c2nc(-c3ccccn3)c(-c3ccc4c(c3)OCO4)[nH]2)cc1,0.3
9,COCC1=C(C(=O)OC(C)OC(=O)OC(C)C)N2C(=O)[C@@H](NC(=O)/C(=N\OC)c3csc(N)n3)[C@H]2SC1 (some centres undefined) [Cefpodoxime Proxetil],-0.615
10,Cn1ccnc1S [Methimazole],-0.992
11,CCCCCCCCCCCCCCCCOCC(CO)OC (centres undefined) [1-Hexadecyl-2-O-methyl-glycerol],0.28
12,CCCCCCCCCCCCC/C=C/[C@@H](O)[C@H](CO)NC(=O)CCCCCCC [C8 Ceramide],0.0724
13,c1ccc2c(Cc3c[nH]c4ccccc34)c[nH]c2c1 [Diidolylmethane],1.47
14,CCCCCC(O)C=CC1C2CC(CO2)C1CC=CCCCC(=O)O (centres undefined),-2.94
15,Cc1ccc(O)c([C@H](CCN(C(C)C)C(C)C)c2ccccc2)c1 [Tolterodine L-tartrate],-0.93
16,CN(C)[C@@H]1C(O)=C(C(N)=O)C(=O)[C@@]2(O)C(O)=C3C(=O)c4c(O)ccc(Cl)c4[C@@H](O)[C@H]3C[C@@H]12,-1.19
17,O=C1[C@H](CC[C@H](O)c2ccc(F)cc2)[C@@H](c2ccc(O)cc2)N1c1ccc(F)cc1 [Ezetimibe],-0.312
18,CCN(Cc1ccncc1)C(=O)C(CO)c1ccccc1 (centres undefined) [Tropicamide],0.299
19,CN(C)CCc1c[nH]c2ccc(Cn3cncn3)cc12 [Rizatriptan Benzoate],-0.661
20,Nc1ncnc2c1ncn2C1CCCO1 (centres undefined),-1.6

row,SMILES,MALAT1 nuclear FISH intensity
1,CC(=O)S[C@@H]1CC2=CC(=O)CC[C@]2(C)[C@H]2CC[C@@]3(C)[C@@H](CC[C@@]34CCC(=O)O4)[C@H]12 [Spironolactone],-1.8
2,CC[C@H](C)C(=O)O[C@H]1C[C@@H](C)C=C2C=C[C@H](C)[C@H](CC[C@@H](O)C[C@@H](O)CC(=O)O)[C@H]21 [Lovastatin Sodium Salt],-0.314
3,COc1cc(NC(C)CCCN)c2ncccc2c1 (centres undefined) [Primaquine bisphosphate],-1.83
4,Cc1n[nH]c(C)c1Cc1sc2c(c1C(=O)N1C[C@H](O)CO1)c(=O)n(C)c(=O)n2CC(C)C,0.642
5,CC(C)[C@H](NC(=O)CNC(=O)OC(C)(C)C)C(=O)N[C@H](C=O)C(C)C,-0.412
6,CC(CN1c2ccccc2Sc2ccccc21)N(C)C (centres undefined),0.883
7,CN(C)CCCN1c2ccccc2CCc2ccc(Cl)cc21,-0.47
8,CCCC1O[C@@H]2C[C@H]3[C@@H]4CCC5=CC(=O)C=C[C@]5(C)[C@H]4[C@@H](O)C[C@]3(C)[C@]2(C(=O)CO)O1 (some centres undefined) [Budesonide],1.13
9,CN1CCN(CCCN2c3ccccc3Sc3ccc(C(F)(F)F)cc32)CC1 [Trifluoperazine],1.61
10,Oc1c(Cl)cc(Cl)c(Cl)c1Cc1c(O)c(Cl)cc(Cl)c1Cl [Hexachlorophene],0.867
11,NS(=O)(=O)Cc1noc2ccccc12 [Zonisamide],-1.25
12,CCCCCCCCCCOCCC(=O)O [4-Oxatetradecanoic acid],0.729
13,CN(C)c1cc(NC(=O)CNC(C)(C)C)c(O)c2c1C[C@H]1C[C@H]3[C@H](N(C)C)C(O)=C(C(N)=O)C(=O)[C@@]3(O)C(O)=C1C2=O [Tigecycline],0.955
14,COCc1cc(O)c(O)c(O)c1-c1c(COC)cc(O)c(O)c1O,-0.461
15,CCCCCCNC(=O)n1cc(F)c(=O)[nH]c1=O [Carmofur],-0.327
16,CC(C)(C)C1CCN(C(=O)n2ncc(C(O)(c3ccccc3)c3ccccc3)n2)CC1,-0.425
17,CCCCC/C=C\C/C=C\CCCCCCCC(=O)O [Linoleic acid],-0.23
18,O=C(O)CCC/C=C\C[C@@H]1[C@@H](/C=C/[C@H](O)C2Cc3ccccc3C2)[C@@H](F)C[C@@H]1O,-1.64
19,CC(C)c1ccc2oc3nc(N)c(C(=O)O)cc3c(=O)c2c1 [Amlexanox],0.337
